This test deals with HL-60(TB) leukemia. The experiment in a line: NCI-60 one-dose screen, 48 h (100 = growth as untreated, 0 = no growth, -100 = all killed). The following applies: 10 µM unless noted.

SMILES strings stand for the structures. This is part of a sample that, as a whole, favours compounds with a hit. Of some 83,000 tested, about 20% had one in any assay.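 Method: cells in 96-well plates; compound added at one concentration; 48 h incubation; percent growth measured; values under 10 scored active.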 Values without a mark were called inactive. Active and inactive are the calls of the source.

With `CC(C)(C)CC(C)(C)c1ccc(OCCSC(=N)N)cc1`, the growth is 22.2%.

For `CCN(CC)c1ccc(/C=C\c2cc(C)c3cc(C)ccc3n2)cc1`, the growth was 21.5%.

Turning to `O=C(O)C1[S][Sb]([CH](C(=O)O)[CH](C(=O)O)[Sb]2[S]C(C(=O)O)C(C(=O)O)[S]2)[S]C1C(=O)O` (configuration not stated), the growth is 94.3%.

Turning to `C=C(C)[C@@H]1CC[C@]2(C(=O)N[C@@H](Cc3ccccc3)C(=O)OC)CC[C@]3(C)[C@H](CC[C@@H]4[C@@]5(C)CCC(=O)C(C)(C)[C@@H]5CC[C@]43C)[C@@H]12`, the growth is 56%.

Regarding `COc1ccc(/C=N/Nc2c3ccccc3nc3ccccc23)cc1`, the growth is 92.9%.

In the case of `Cc1ccc[n+](CCC(N)=O)c1`, the growth was 86.6%.

For the compound `CCOC(=O)C(Cc1ccccc1)n1c(O)c(/C=N/c2ncc(Cc3ccc(Cl)cc3Cl)s2)sc1=S` (configuration not stated), the growth was -35.2% (active).

In the case of `Nc1ncc(-c2ccc3ncnc(N4CCc5cc(F)c(Cl)cc54)c3c2)cn1`, the growth was 56.5%.

Turning to `CCN(CC)CCOc1nc2ccc(OC)cc2c2c1-c1ccc(OC)cc1C2=O`, the growth was 19.2%.

Take `COc1ccc(NC(=O)c2ccc(NC3=C(c4ccc(Cl)cc4)C(=O)NC3=O)cc2)cc1`: the growth is 80.3%.

On to `c1ccc(-c2cccc(-c3ccccn3)n2)nc1`, for which the growth is -16.9% (active).

As for `O=C(NCc1ccc(Cn2c(=O)sn(-c3ccc(Cl)cc3)c2=O)cc1)OCc1ccc2c(Cl)cc(Cl)c(O)c2n1`, the growth is 56.3%.

Turning to `O=C1/C(=C\c2cccn2Cc2ccc(F)cc2)c2ccccc2N1c1c(Cl)cccc1Cl`, the growth was 96.5%.

As for `COc1ccc(-c2nc(N3CCN(C(=O)C4CCCCC4)CC3)c3c4c(sc3n2)CCCC4)cc1`, the growth was 39%.

As for `COC(=O)C(Cc1ccccc1)n1cc(COc2nc(Cl)nc(Nc3ccc(Cl)cc3)n2)nn1` (configuration not stated), the growth was 72.2%.

As to `CN(C)CCN(Cc1ccccc1)c1ccccc1`, the growth is 86.6%.

As for `COC(=O)c1nc(-c2ccccc2)oc1S(=O)(=O)n1nc(C)cc1N`, the growth is 7.17% (active).

`Fc1ccc(-c2nc(-c3nc4ncccc4[nH]3)cc3c2[nH]c2ccccc23)cc1F`: the growth is 86.4%.

As for `COc1cc(NS(=O)(=O)C(C)C)cc(-c2cc(-c3ccc(N4CCNCC4)cc3)cnc2N)c1`, the growth was 78.3%.

With `C=C1C(=O)O[C@H]2[C@H]1CC/C(Cn1cc(-c3ccc(OC)cc3)nn1)=C\CC[C@@]1(C)O[C@@H]21`, the growth is -35.2% (active).

On to `CN(C)C(=O)Oc1cccc([N+](C)(C)C)c1`, for which the growth was 91%.

`COC1=CC(c2ccc[nH]2)=N/C1=C\c1[nH]c(C)c(C(=O)Oc2ccccc2)c1C`: the growth was 11.4%.

Consider `O=C(CCCCCCSc1nc(-c2ccccc2)cc(-c2ccccc2)n1)NO`, for which the growth was -33.2% (active).

Consider `Cn1ccnc1C(=O)/C=C/c1ccc(C(=O)Nc2ccccc2O)cc1`, for which the growth is 0.702% (active).

With `Cc1nc2ccc(Cl)cn2c1-c1nnc(SCc2ccc([N+](=O)[O-])cc2)o1`, the growth is 109%.

Turning to `CCOC(=O)/C(C#N)=C(/C)C1CC1`, the growth was 110%.

Regarding `O=C1C=CC2=C3c4cc(O)c(O)cc4CC3(O)COC2=C1O` (configuration not stated), the growth is 102%.

For `CC(C)(C)n1cc(-c2ccnc(NCCCNS(=O)(=O)c3ccc(C(F)(F)F)cc3)c2)c(-c2cccc(F)c2)n1`, the growth is 94.6%.

As to `Cc1cc(N2CCCCC2)nc(N(CCNc2ccnc3cc(Cl)ccc23)Cc2ccco2)n1`, the growth is -46.3% (active).

For `O=c1[nH]c2ccccc2n2cc3cccnc3c12`, the growth is 87.5%.

Regarding `O=C1Nc2ccc(Cl)cc2/C1=N/c1nc(-c2ccc(F)cc2)cs1`, the growth is -36.7% (active).

As for `CC[C@@H](C(=O)[C@@H](C)[C@@H](O)[C@H](C)[C@@H]1O[C@@H]([C@@H](CC)C(=O)ONC(=O)c2ccccc2O)CC[C@@H]1C)C1O[C@]2(C=CC(=O)[C@]3(CC[C@@](C)([C@H]4CC[C@](O)(CC)[C@H](C)O4)O3)O2)[C@H](C)C[C@@H]1C` (some centres not stated), the growth is -45.7% (active).

For the compound `COc1cc(C(=O)/C=C/c2c(Cl)nc3sccn23)cc(OC)c1OC`, the growth was 52.2%.

In the case of `COc1ccc(C2=Nc3c(N)ncnc3NC(c3cccc(Nc4ccnc5cc(C(F)(F)F)ccc45)c3)C2)cc1` (configuration not stated), the growth is 42.7%.

Take `CCCCCCCC(=O)SCC/C=C/[C@@H]1CC(=O)NCc2cccc(n2)CN(Cc2ccc3ccccc3c2)CC(=O)N[C@@H](C(C)C)C(=O)O1`: the growth is 11%.

For the compound `C[C@@H](C[C@H](CCO)c1cc(C(F)(F)F)cc(C(F)(F)F)c1)c1ccc2ccccc2c1`, the growth was 93.5%.

As for `Cn1c(NCCc2ccc(O)c(O)c2)nc2c1c(=O)n(Cc1ccc(Br)cc1)c(=O)n2C`, the growth was 2.61% (active).

`COc1cc(-c2nc3ccccc3s2)ccc1OCc1nc2n(n1)S(=O)(=O)c1ccccc1N2c1ccccc1`: the growth was 16.2%.

For the compound `C[C@@H]1C[C@H]2C(=O)O[C@@H](C)[C@H](NC(=O)[C@H](Cc3cc(F)cc(F)c3)NC(=O)Nc3ccc(Cl)cc3F)C(=O)N3C[C@H](O)C[C@H]3C(=O)N3CCN(C)C[C@H]3C(=O)N[C@@H](C)C(=O)N2C1`, the growth is 30.1%.

For the compound `Cc1ccc2c(c1)=C/C(=C\c1cc(-c3ccccc3)oc1O)C(=O)N=2`, the growth is 98%.

As to `O=C1C2=C(Nc3cc([N+](=O)[O-])ccc3N2)OC1c1c2ccccc2cc2ccccc12` (configuration not stated), the growth was 14.2%.

As for `CCS(=O)(=O)c1ncnc2nc[nH]c12`, the growth was 101%.

For the compound `Cc1ccc(-c2c3c(N)nc(-c4ccncc4)nc3nc3c2c(C)nn3-c2ccccc2)cc1`, the growth was 97%.

`COc1ccc(/C=C(/C(=O)N2CCNCC2)c2cc(OC)c(OC)c(OC)c2)cc1O`: the growth is -37.7% (active).

Take `Cc1nc(Nc2cccnc2)sc1C(=O)/C=C/c1ccc(Cl)cc1`: the growth is -4.8% (active).

For `O=C(CI)NCCNc1cccc2c(S(=O)(=O)O)cccc12`, the growth was 105%.

For the compound `O=NN(Cc1cccnc1)C(=O)NC1CCCCC1`, the growth was 120%.

Take `CC(=O)N(Cc1ccccc1)c1nc2ccc(O)c(CN(C)C)c2s1`: the growth is 105%.

As for `CCCCc1c(CCC)c(=N)c2ccccc2n1C`, the growth is 77%.

Regarding `Cc1ccn2c(-c3csc(Nc4cccc(O)c4)n3)c(C)nc2c1`, the growth was -19.4% (active).

Regarding `CN1C(=O)N(C)[C@H]2NC(NN)=N[C@H]21`, the growth was 102%.

For `CC1=C(SCCC(=O)OC(C[Se]C2=C(C)C(=O)c3ccccc3C2=O)C(=O)NCCCCCC(=O)OCc2ccccc2)C(=O)c2ccccc2C1=O` (configuration not stated), the growth is -1.59% (active).

Consider `Cc1ccc(=O)n(-c2ccc(Br)cc2F)c1`, for which the growth is 106%.

For the compound `CCN(CC)CCSc1c2ccc(Cl)cc2nc2ccc(OC)cc12`, the growth was 68.8%.

On to `CCCC(CCC)Oc1ccc(CCCC2=C(O)c3ccccc3C(=O)C2=O)cc1`, for which the growth is 37.5%.

Consider `COc1ccc2cc(-c3ccc(C(=O)NN)c(C)n3)ccc2c1`, for which the growth is 104%.

`O=[N+]([O-])c1ccc(N/N=C/c2ccccc2O)nc1`: the growth is 0.837% (active).

In the case of `CCCCc1ccc(NS(=O)(=O)c2cc3c4c(c2)CCN4C(=O)CC3)cc1`, the growth was -23.6% (active).

Turning to `O=S(=O)(Nc1cc(Sc2nc3ccccc3s2)c(O)c2ccccc12)c1ccc2ccccc2c1`, the growth was 71.6%.

For `COc1ccc(-c2n/c(=C\c3c(O)[nH]c4ccccc34)cc3c2=Nc2ccccc2-3)cc1`, the growth was -19.1% (active).

Take `CN1CCN(Cc2ccc(NC(=O)c3cncc(C#Cc4cnc(N)c5ncccc45)c3)cc2Cl)CC1`: the growth was 21.5%.

On to `N#CSCC1CC(O)(c2ccccc2)CC(c2ccc(F)cc2)O1` (configuration not stated), for which the growth was -38.7% (active).

In the case of `COc1cc2nn(-c3ccccc3N)nc2cc1OC`, the growth is 102%.

As for `O=C(Nc1ccncc1)C(=O)c1cn(S(=O)(=O)c2ccccc2F)c2ccccc12`, the growth is 12.7%.

Turning to `CN(C)CCN1C(=O)c2cccc3c(N)ccc(c23)C1=O`, the growth was -6.78% (active).

Take `Cc1cc(O)c2c(c1)C1OC(=O)CCCCCN1C1=C2C(=O)c2cccc(OC3CC(O)C(O)C(C)O3)c2C1=O` (configuration not stated): the growth was 79.2%.

Turning to `O=c1c2cccc(Cl)c2sc2c(NCCCNCCO)nc3ccccc3c12`, the growth is -17.8% (active).

On to `O=C(N/N=C/c1ccncc1)c1ccccc1Nc1cccc(C(F)(F)F)c1`, for which the growth was 77.7%.

Take `COc1ccc(/C=C\c2cc(OC)c(OC)c(OC)c2)cc1OC(=O)c1cccc(Cn2cc(CCOC(=O)c3cccc(Cn4nnc5c4C(=O)c4ccccc4C5=O)c3)nn2)c1`: the growth is -21.9% (active).

Regarding `C=CC(=O)Nc1cccc(Oc2nccc(Nc3nnc(C4CC4)s3)n2)c1`, the growth was 78%.

On to `COc1ccc(C2C3=C(COC3=O)N(CCO)c3cc4c(cc32)CCC4)cc1OC` (configuration not stated), for which the growth is 0.0588% (active).

Turning to `COc1ccccc1S(=O)(=O)Nc1ccc2c3c(cc(-c4ccoc4)nc13)C(=O)N2C`, the growth is 8.91% (active).

As for `CN(C)C(=O)SC1=C(c2c(Cl)cccc2Cl)C(=O)c2ccccc21`, the growth was -35.7% (active).

With `CCCCN(C=S)CCCC`, the growth was 104%.

`Cn1c(=O)c2nc(SCc3ccccc3)n(C)c2n(C)c1=O`: the growth is 92.3%.

`COCc1nc2ccccc2[nH]1`: the growth was 96.5%.

In the case of `O=C(CSc1ccc2nnc(-c3cccc(F)c3)n2n1)Nc1ccc2c(c1)OCO2`, the growth is 78.9%.

In the case of `COc1ccc(-c2nc3ccccn3c2-c2nnc(-c3cc(OC)c(OC)c(OC)c3)o2)cc1`, the growth is 85.6%.

As to `c1ccc(-c2cc3cc4ccccc4cn3c2)cc1`, the growth is 94.6%.

For `CCOC(=O)C#Cc1c(C(=O)OCC)nnn1Cc1ccc(C(F)(F)F)cc1`, the growth was 39%.

With `Oc1c(Cl)cc(Cl)cc1CNc1nccnn1`, the growth is 115%.

Turning to `C=C1C(=O)O[C@H]2[C@H]1CC/C(CNC(=O)c1c[nH]c3ccc(F)cc13)=C\CC[C@@]1(C)O[C@@H]21`, the growth is -35% (active).

(Values after PubChem BioAssay (NCI).)
